# Reference: PubChem BioAssay (NCI)
# Several values for one entry are separate records, joined by “and”; a condition that tells them apart may be missing. Equal entries are not always repeated. About 79,000 compounds went through this panel and 15% of them were active in at least one assay; those are over-represented in the sample as a whole. A number with no mark means an inactive call. Activity calls are given as the source filed them. Cut-off read from the data, not from the text of the source: active = growth inhibition above about 70%; inactive = the rest.
# Experiments:
# [1] = NCI Yeast Anticancer Drug Screen. Data for the rad50 strain (AID 155);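 note: 0% = growth of vehicle-only cultures of the same strain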; conditions: S. cerevisiae rad50 strain growth inhibition, stronger effect = higher value; at 50.0 µM unless noted
# How it was run: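 Compounds were tested on a yeast strain with an engineered DNA damage repair alteration; the reported value is growth inhibition normalised to vehicle treatment.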
# [2] = NCI Yeast Anticancer Drug Screen. Data for the mec2-1 strain (AID 157); conditions: S. cerevisiae mec2-1 strain, stronger effect = higher value; at 50.0 µM unless noted
# How it was run: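 Readout is yeast growth inhibition, normalised to vehicle-treated controls, in the mec2-1 strain exposed to compound.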
# [3] = NCI Yeast Anticancer Drug Screen. Data for the sgs1 mgt1 strain (AID 161);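 note: 0% = growth of cultures given vehicle only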; conditions: S. cerevisiae sgs1 mgt1 strain, stronger effect = higher value; at 50.0 µM unless noted
# How it was run: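 Growth of a repair-deficient yeast mutant was monitored after compound treatment and expressed as inhibition relative to vehicle-treated cultures.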
# [4] = NCI Yeast Anticancer Drug Screen. Data for the cln2 rad14 strain (AID 165);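 note: 0% = growth equal to vehicle treated cultures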; conditions: S. cerevisiae cln2 rad14 strain, stronger effect = higher value; at 50.0 µM unless noted
# How it was run: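 Relative to vehicle controls, growth inhibition of compound-treated cln2 rad14 yeast was recorded.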
# [5] = NCI Yeast Anticancer Drug Screen. Data for the bub3 strain (AID 167); conditions: S. cerevisiae bub3 mutant strain, stronger effect = higher value; at 50.0 µM unless noted
# How it was run: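 Growth of a checkpoint-deficient yeast mutant is measured after compound exposure. Values represent inhibition relative to vehicle.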
# [6] = NCI Yeast Anticancer Drug Screen. Data for the mlh1 rad18 strain (AID 175); conditions: S. cerevisiae mlh1 rad18 strain growth inhibition, stronger effect = higher value; at 50.0 µM unless noted
# How it was run: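 Test agents were incubated with a yeast strain of defined genotype (DNA damage repair defect). Inhibition of growth was derived by comparison with vehicle-exposed cultures.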
SMILES,growth inhibition [1],growth inhibition [2],growth inhibition [3],growth inhibition [4],growth inhibition [5],growth inhibition [6]
CCOC(=O)C(=CNc1ccc(OC)cc1[N+](=O)[O-])C(=O)OCC,11.7%,7.85%,11.6%,0.3%,11.3%,15.1%
CC1=NN2C(c3ccc([N+](=O)[O-])cc3)=CSC2=NC(C)(C)C1,20.6%,-5.6%,5.7%,-5%,-4.95%,-11.6%
CCCCC1(CC)COC(=O)N(C)C1 (stereo unspecified),10.8%,4.95%,0.65%,-7.6%,18%,3%
CCCCCCCCCCCC(=O)NC(=S)Nc1cccc(O)c1,84.3% (active),63.8%,74.4% (active),90.3% (active),93% (active),81.4% (active)
Cc1ccc(NC(=O)C(=O)CC(=O)c2sc(Nc3c(C)cccc3C)nc2C)cc1C,13.4%,-9.95%,1.85%,-27.7%,-23.4%,-2%
CCCCCC(=O)OC(c1ccc(Cl)cc1)c1ccc(Cl)cc1,-5.2%,-26.2%,5.5%,12.6%,26.8%,5.3%
CCC1(C)OCCO1,0.5%,-13.5%,-12.1%,-29.9%,1.05%,2.2%
Cc1ccc(NC(=O)c2c(Br)c(Br)c(Br)c(Br)c2C(=O)O)cc1Cl,-1.75%,-5.5%,-8.6%,-22.4%,2.9%,-9.25%
CC(=O)OCC1CCCC(C)C1COC(C)=O (stereo unspecified),2%,-8.7%,-16.1%,-24.1%,20.3%,-2.95%
CCN(CC)C(=S)Oc1ccc(OC(=S)N(CC)CC)cc1,30.6%,7.1%,-0.95%,-6.75%,-2.85%,-7.35%
CCC1CN2CCc3cc(OC)c(OC)cc3C2CC1=O (stereo unspecified),-11.3%,-5.4%,-8.65%,-2.65%,1.15%,-22.1%
Clc1ccc2[nH]ncc2c1,8.9%,-36.1%,-5.9%,-7.95%,7.55%,18.1%
CN(C)/C=N/n1c2ccccc2c2ccccc21,-1.7%,-6.8%,0%,-7.55%,23.6%,14.8%
CCC1CSC(NS(=O)(=O)c2ccc(N)cc2)=N1 (stereo unspecified),-18.4%,-3.5%,-0.7%,-39%,2.15%,1.3%
O=C1/C(=N\[O-])C(S(=O)(=O)[O-])=Cc2cc(S(=O)(=O)[O-])cc(O)c21.O=C1/C(=N\[O-])C(S(=O)(=O)[O-])=Cc2cc(S(=O)(=O)[O-])cc(O)c21.[Cu+2],-1.8%,8.1%,-0.65%,-11.7%,-2.4%,-19.5%
C=C(NC(=O)C(c1ccccc1)c1ccccc1)C(=O)O,21.6%,11.7%,-1.15%,-25.1%,-1.9%,17.4%
COC1OC(COC(=O)c2ccc([N+](=O)[O-])cc2)C2SC12 (stereo unspecified),9.5%,-9.1%,1.8%,-27.6%,6.7%,2.65%
NC(=O)N/N=C(/Cc1nc2ccc(C(=O)c3ccccc3)cc2[nH]c1=O)C(=O)Nc1ccc(C(F)(F)F)cc1[N+](=O)[O-],-7.85%,7.35%,-7.85%,0.8%,-33.6%,5.05%

SMILES,growth inhibition [1],growth inhibition [2],growth inhibition [3],growth inhibition [4],growth inhibition [5],growth inhibition [6]
COC(=O)C1=CN(CCc2ccc(O)cc2)C(=O)C2C1CC(O)C2C (stereo unspecified),5.6%,-6.2%,1.2%,-2.2%,-4.55%,-10.2%
C/C(=C/CC1=C(O)c2ccccc2C(=O)C1=O)CO,23%,32.9%,51.7%,32.8%,26%,33.8%
CC(=O)NC1=NC(=O)/C(=C/c2ccccc2Cl)N1C,-45.7%,-53.8%,-10.9%,8%,-8.85%,28.6%
CC(=O)OCC1OC(OC(C)=O)C(OC(C)=O)C(OC(C)=O)C1OC(C)=O (stereo unspecified),-0.8% and 33.3%,0.25% and 9.6%,-17.5% and 21.1%,-30.9% and 11.5%,-14.4% and 5.45%,-26.1% and 8.9%
NC(=O)NCCCC(N)C(=O)O (stereo unspecified),7.7% and -23.9%,-16.2% and -16.6%,-5.85% and -13.1%,-2.4% and 2.9%,9.45% and -39.5%,-10.4% and -14.9%
CCCCCCCC[Si](c1ccccc1)(c1ccccc1)c1ccccc1,3.15%,22%,3.85%,-9.8%,-2.2%,10.4%
Oc1ccc2ccccc2c1/C=C/c1ccc2c(Br)cc(Br)c(O)c2n1,60.6%,41.1%,28.7%,38%,64.9%,65.3%
COc1cc2c(=O)[nH]c3cc(N)ccc3c2cc1N,9.6%,7.9%,-4.2%,-7.8%,-3.95%,0.6%
Cc1cccc(NC(=O)Nc2ccccc2Cl)n1,23.5%,-3.6%,24.4%,25.7%,13.2%,16.6%
CC(=O)C1=CCCCC1,6.1%,-2.8%,-3.3%,11.7%,14.7%,-7.8%
O=C(Nc1ccc(Br)c2ccccc12)c1ccc2ccccc2c1O,-0.05%,-2.1%,-26.1%,-11.2%,-37.5%,-78.8%
Nc1nc(=S)c2c(ncn2CCO)[nH]1,-25.1%,-32.2%,15.3%,3.4%,-16.1%,3.85%
Cc1cc(CSC(=N)N)c(CSC(=N)N)cc1C,9.75%,-3.85%,-2.45%,-4.25%,4.65%,2.05%
COc1ccccc1OC(=O)c1ccccc1,-27.4%,7.4%,-22.8%,-9.1%,11.5%,-5.35%
O=C(Nc1ccc(S(=O)(=O)NC2CCCCC2)cc1)Oc1ccccc1C(=O)O,49%,-1.65%,39.9%,26.1%,16.1%,32.1%
CC(C)CCn1c(=O)c2c(ncn2C)n(C)c1=O,21.9%,20.3%,22.9%,10.2%,-0.5%,13.2%
COc1ccc(C(CC(=O)C(C)(C)CN2CCCCC2)SCCS(=O)(=O)O)cc1 (stereo unspecified),-2.75%,-4.9%,-3.15%,2.85%,-1.6%,4.15%
COc1cccc(C2c3cc4c(cc3OC(C)(O)C2C)OCO4)c1O (stereo unspecified),-4.7%,-3.75%,-0.25%,-24.8%,1.65%,-9.9%
